For experiment [1], the target named is Dual specificity protein kinase CLK3 (Homo sapiens) (UniProt P49761). Particulars: at 1 µM.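 Also: each value is the mean inhibition of CLK3.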
Experiment [2] deals with Dual specificity tyrosine-phosphorylation-regulated kinase 1A (Homo sapiens) (UniProt Q13627). The settings on record: at 0.1 µM.
Experiment [3] has the same target. Particulars: at 1 µM.
For experiment [4], the target named is Dual specificity tyrosine-phosphorylation-regulated kinase 1B (Homo sapiens) (UniProt Q9Y463). Particulars: at 0.1 µM.
Experiment [5] has the same target. Particulars: at 1 µM.
Experiment [6] has as its target T1, Dual specificity tyrosine-phosphorylation-regulated kinase 2 (Homo sapiens) (UniProt Q92630).
T1 sequence (whole entry): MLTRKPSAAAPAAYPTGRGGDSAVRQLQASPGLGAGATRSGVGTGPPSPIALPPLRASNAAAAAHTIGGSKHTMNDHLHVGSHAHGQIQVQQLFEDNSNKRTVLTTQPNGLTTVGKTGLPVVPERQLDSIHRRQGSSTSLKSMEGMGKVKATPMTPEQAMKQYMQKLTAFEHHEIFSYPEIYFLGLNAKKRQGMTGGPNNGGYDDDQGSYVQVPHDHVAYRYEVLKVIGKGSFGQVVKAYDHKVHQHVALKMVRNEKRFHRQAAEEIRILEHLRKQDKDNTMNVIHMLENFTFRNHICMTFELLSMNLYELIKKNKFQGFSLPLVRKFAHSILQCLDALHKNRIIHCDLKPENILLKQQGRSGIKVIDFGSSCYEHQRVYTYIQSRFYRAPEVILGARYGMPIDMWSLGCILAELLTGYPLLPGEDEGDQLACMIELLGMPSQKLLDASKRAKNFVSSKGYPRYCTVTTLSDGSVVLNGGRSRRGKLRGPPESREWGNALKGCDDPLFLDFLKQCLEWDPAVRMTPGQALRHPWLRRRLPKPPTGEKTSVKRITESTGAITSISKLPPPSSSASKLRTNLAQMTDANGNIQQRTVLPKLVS
Particulars: at 0.1 µM.

Experiment [7] concerns the target T1, Dual specificity tyrosine-phosphorylation-regulated kinase 2 (Homo sapiens). The settings on record: at 1 µM.
Experiment [8] concerns the target Glycogen synthase kinase-3 alpha (Homo sapiens) (UniProt P49840). The settings on record: at 0.1 µM.
The target is the same in experiment [9]. Particulars: at 1 µM.
For experiment [10], the target named is Glycogen synthase kinase-3 beta (Homo sapiens) (UniProt P49841). The settings on record: at 0.1 µM.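 Also: values are mean percent inhibition of GSK3B activity, from the GSK Published Kinase Inhibitor Set (PKIS) screening dataset.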
Chain of Glycogen synthase kinase-3 beta (Homo sapiens) (P49841 whole entry, looked up): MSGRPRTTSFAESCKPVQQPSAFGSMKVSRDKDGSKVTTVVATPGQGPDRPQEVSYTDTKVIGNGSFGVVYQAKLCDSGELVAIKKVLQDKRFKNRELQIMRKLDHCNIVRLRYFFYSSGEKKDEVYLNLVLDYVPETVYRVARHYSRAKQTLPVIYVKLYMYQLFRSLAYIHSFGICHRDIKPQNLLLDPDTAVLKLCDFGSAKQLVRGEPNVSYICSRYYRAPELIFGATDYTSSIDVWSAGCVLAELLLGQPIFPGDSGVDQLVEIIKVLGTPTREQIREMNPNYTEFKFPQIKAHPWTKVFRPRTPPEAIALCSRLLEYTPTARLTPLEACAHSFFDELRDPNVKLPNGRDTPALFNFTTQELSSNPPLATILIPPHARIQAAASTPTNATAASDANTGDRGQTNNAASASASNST

Chain of Glycogen synthase kinase-3 alpha (Homo sapiens) (P49840 2-483 limits assumed): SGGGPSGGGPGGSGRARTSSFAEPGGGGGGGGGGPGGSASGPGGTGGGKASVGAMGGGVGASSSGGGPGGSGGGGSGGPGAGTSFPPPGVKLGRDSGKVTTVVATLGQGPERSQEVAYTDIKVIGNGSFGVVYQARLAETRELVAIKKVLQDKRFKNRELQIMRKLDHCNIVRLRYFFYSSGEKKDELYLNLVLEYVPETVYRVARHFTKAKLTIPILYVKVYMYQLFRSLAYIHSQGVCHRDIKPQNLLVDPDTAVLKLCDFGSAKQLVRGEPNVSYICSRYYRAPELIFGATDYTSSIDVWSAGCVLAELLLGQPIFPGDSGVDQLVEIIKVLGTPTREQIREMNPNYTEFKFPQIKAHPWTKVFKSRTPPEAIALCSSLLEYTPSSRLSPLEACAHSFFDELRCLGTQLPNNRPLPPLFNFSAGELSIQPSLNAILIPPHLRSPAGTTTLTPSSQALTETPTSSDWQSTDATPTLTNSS
Chain of Dual specificity tyrosine-phosphorylation-regulated kinase 1B (Homo sapiens) (Q9Y463 whole entry, looked up): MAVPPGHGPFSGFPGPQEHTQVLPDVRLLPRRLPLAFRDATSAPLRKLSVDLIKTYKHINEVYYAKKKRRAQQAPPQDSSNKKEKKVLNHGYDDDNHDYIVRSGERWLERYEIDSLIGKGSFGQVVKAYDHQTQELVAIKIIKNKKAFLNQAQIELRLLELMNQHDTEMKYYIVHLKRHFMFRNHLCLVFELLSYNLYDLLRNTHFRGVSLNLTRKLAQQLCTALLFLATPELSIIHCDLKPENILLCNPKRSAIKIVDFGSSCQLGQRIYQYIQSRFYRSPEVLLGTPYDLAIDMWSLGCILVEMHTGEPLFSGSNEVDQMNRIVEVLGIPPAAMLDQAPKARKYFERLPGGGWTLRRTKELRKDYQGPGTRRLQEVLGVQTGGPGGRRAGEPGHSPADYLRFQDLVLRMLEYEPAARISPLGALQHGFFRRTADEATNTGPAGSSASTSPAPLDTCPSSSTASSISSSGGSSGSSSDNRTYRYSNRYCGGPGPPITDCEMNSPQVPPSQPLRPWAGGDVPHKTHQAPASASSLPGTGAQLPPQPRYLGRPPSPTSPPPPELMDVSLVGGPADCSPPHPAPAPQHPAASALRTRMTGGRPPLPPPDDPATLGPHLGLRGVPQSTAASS
Chain of Dual specificity protein kinase CLK3 (Homo sapiens) (P49761 whole entry, looked up): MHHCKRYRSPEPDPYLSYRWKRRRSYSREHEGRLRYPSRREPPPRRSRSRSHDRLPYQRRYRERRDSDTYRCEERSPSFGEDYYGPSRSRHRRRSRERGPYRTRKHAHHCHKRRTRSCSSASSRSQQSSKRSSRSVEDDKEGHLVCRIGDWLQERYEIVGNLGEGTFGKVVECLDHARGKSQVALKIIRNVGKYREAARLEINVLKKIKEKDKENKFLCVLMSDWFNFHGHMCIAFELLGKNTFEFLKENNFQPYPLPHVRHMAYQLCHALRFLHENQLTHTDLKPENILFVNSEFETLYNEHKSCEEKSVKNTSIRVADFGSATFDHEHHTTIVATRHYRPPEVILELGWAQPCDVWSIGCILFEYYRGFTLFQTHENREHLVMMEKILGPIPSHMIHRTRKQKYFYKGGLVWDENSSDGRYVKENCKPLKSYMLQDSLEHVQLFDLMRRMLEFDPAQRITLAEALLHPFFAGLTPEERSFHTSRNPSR

On to `Nc1nccc(-c2c(-c3ccc(F)cc3)ncn2CCCN2CCOCC2)n1`, for which the inhibition was found to be 1.24% in experiment [1]; 2.64% in experiment [2]; 3.19% in [3]; 0.74% in [4]; 0.15% in [5]; 3.1% in experiment [6]. Moreover, the inhibition was determined as 4.1% in experiment [7], 1.73% in [8], 4.53% in experiment [9] and 0.93% in experiment [10].
As to `COc1ccc(-c2nn3ncccc3c2-c2ccnc(Nc3cccc(C(F)(F)F)c3)n2)cc1`, the inhibition in experiment [1] was 0.95%; in experiment [2] it was 2.09%; in experiment [3] it was 1.66%; in experiment [4], -0.34%; in experiment [5] it was 1.16%; in experiment [6], 1.77%. Also, the inhibition in [7] amounted to 0.78%; in [8], 2.36%; in [9] it was 2.7%; in experiment [10] it was 1.41%.
Regarding `Cc1cc(-c2ccccn2)cc(C)c1/C=C/c1cncc(-c2nn[nH]n2)c1`, the inhibition in [1] came to 0.95%; in [2] it was 2.5%; in experiment [3], 1.98%; in experiment [4], 2.58%; in [5] it was 4.24%; in experiment [6] it was 3.69%. Further, the inhibition is 4.85% in [7], 5.73% in [8], 12.5% in experiment [9] and 5.72% in experiment [10].
Regarding `CN(c1ccc(NC(=O)Nc2ccc(OC(F)(F)F)cc2)cc1)c1ccnc(Nc2cccc(S(N)(=O)=O)c2)n1`, the inhibition in [1] was 1.99%; in experiment [2], 1.32%; in experiment [3] it was 1.5%; in experiment [4], -2.14%; in experiment [5], -0.44%; in [6], 2.23%. For the same compound, the inhibition is 3.14% in experiment [7], 2.09% in experiment [8], 9.4% in experiment [9] and 0.92% in [10].
In the case of `Nc1nccc(-c2c(-c3ccc(F)cc3)nn3cc(C(F)(F)F)ccc23)n1`, the inhibition is 0.23% in experiment [1]; 0.54% in experiment [2]; 16.4% in experiment [3]; -1.44% in [4]; 0.98% in experiment [5]; 0.12% in [6]. For the same compound, the inhibition is -1.97% in experiment [7], -1.1% in experiment [8], -0.65% in experiment [9] and -1.01% in experiment [10].
Take `NS(=O)(=O)c1ccc(NC=C2C(=O)Nc3ccc4ncsc4c32)cc1`: the inhibition was determined as 17.3% in experiment [1]; 30.9% in experiment [2]; 63.2% in experiment [3]; 20.4% in experiment [4]; 57.6% in [5]; 10.9% in experiment [6]. The inhibition in experiment [7] is 46.2%; in experiment [8], 40.4%; in experiment [9] it was 70.9%; in experiment [10], 41.1%.
For `O=C(Nc1ccc(Oc2ccc3[nH]c(NC(=O)c4ccco4)nc3c2)cc1)Nc1cc(C(F)(F)F)ccc1F`, the inhibition in [1] is -2.83%; in [2], -3.75%; in experiment [3], -1.33%; in experiment [4], -3.67%; in experiment [5], -1.57%; in [6] it was 0.62%. Moreover, the inhibition is 0.74% in experiment [7], -1.87% in [8], 2.71% in [9] and -2.51% in experiment [10].
For `COc1cc2ncn(-c3cc(OCc4ccccc4S(C)(=O)=O)c(C#N)s3)c2cc1OC`, the inhibition in experiment [1] was 3.74%; in experiment [2] it was 6.14%; in experiment [3], 19.3%; in experiment [4], 2.5%; in experiment [5], 13.9%; in experiment [6], 2.4%. The inhibition in experiment [7] was determined as 4.87%; in [8], 4.96%; in experiment [9], 11.3%; in [10] it was 4.26%.
As for `Cc1ccc(C(=O)NC2CC2)cc1-c1ccc2[nH]ncc2c1`, the inhibition in experiment [1] was 0.04%; in [2] it was -1.4%; in [3] it was 2.6%; in [4] it was 1.19%; in experiment [5], 3.29%; in [6], -3.32%. In addition, the inhibition in experiment [7] is -3.69%; in experiment [8], -1.07%; in experiment [9], 1.83%; in experiment [10] it was -0.96%.
On to `NS(=O)(=O)c1ccc(-c2cc3ccncc3cc2OCc2ccccc2)cc1`, for which the inhibition in [1] amounted to 3.69%; in experiment [2], 1.26%; in [3], 4.84%; in experiment [4], 0.97%; in experiment [5], 2.12%; in [6] it was 2.46%. Also, the inhibition is 3.11% in experiment [7], 2.45% in [8], 4.95% in experiment [9] and 2.08% in [10].
As to `COc1cc(Nc2nccc(-c3cnn4ncccc34)n2)cc(OC)c1`, the inhibition in [1] amounted to 77.3%; in [2] it was 85%; in [3], 91.2%; in experiment [4] it was 87.4%; in experiment [5] it was 92.4%; in [6], 5.46%. Moreover, the inhibition in [7] was 30.2%; in experiment [8] it was 49.7%; in experiment [9], 86.8%; in [10], 60.2%.
Consider `Cc1ccc(NC(=O)CC2CC2)cc1-c1ccc(C(=O)NCC2CC2)cc1`, for which the inhibition in [1] turned out to be 1.83%; in [2], 0.93%; in experiment [3], 3.49%; in experiment [4] it was 0.61%; in experiment [5], 1.49%; in experiment [6] it was 2.06%. Besides, the inhibition was determined as 2.68% in experiment [7], 2.32% in [8], 2.3% in [9] and 1.75% in experiment [10].
Regarding `c1ccc(Cc2nc3ccc(Nc4ncnc5ccccc45)cc3[nH]2)cc1`, the inhibition in experiment [1] was 5.49%; in experiment [2], 6.02%; in experiment [3], 9.77%; in experiment [4] it was 5.37%; in experiment [5] it was 8.13%; in experiment [6], 1.99%. In addition, the inhibition turned out to be 3.84% in experiment [7], 5.62% in experiment [8], 9.56% in experiment [9] and 5.99% in experiment [10].
Take `COc1cc(/C=N/Nc2ncnc3c2cnn3C(C)C)ccc1O`: the inhibition in experiment [1] is 31.6%; in [2], 1.4%; in experiment [3], 8.18%; in experiment [4], 0.35%; in experiment [5] it was 7.69%; in [6], 1.46%. Also, the inhibition in [7] was found to be 5.67%; in experiment [8] it was 6.47%; in experiment [9] it was 37.4%; in experiment [10] it was 4.9%.
For the compound `COC(=O)c1ccc2c(c1)C(=Cc1cc(Br)c(O)c(Br)c1)C(=O)N2`, the inhibition in [1] is 7.3%; in experiment [2] it was 14.2%; in experiment [3], 61.9%; in experiment [4] it was 9.22%; in experiment [5], 53.5%; in experiment [6], 5.68%. The inhibition in experiment [7] is 18.8%; in experiment [8], 9.38%; in [9], 42.9%; in [10] it was 9.77%.
For `COC(=O)c1cncc(/C=C/c2c(C)cc(O)cc2C)c1`, the inhibition in experiment [1] turned out to be 3.16%; in [2] it was 2.81%; in [3], 7.4%; in experiment [4], 0.83%; in experiment [5], 4.47%; in [6], 3.09%. Further, the inhibition in [7] was determined as 4%; in [8], 7.07%; in experiment [9] it was 14.3%; in experiment [10], 6.58%.
With `C[C@@H](Oc1cc(-n2cnc3ccc(OC[C@@H](O)CO)cc32)sc1C(N)=O)c1ccccc1Cl`, the inhibition in experiment [1] was 1.12%; in experiment [2] it was 0.12%; in experiment [3] it was 3.71%; in experiment [4], 1.13%; in [5], 2.69%; in [6], -1.33%. In addition, the inhibition in [7] was determined as 1.61%; in experiment [8] it was 0.1%; in [9], 3.84%; in experiment [10], 0.42%.
